Hits are enriched below; roughly 7.5% of the tested compounds scored in any of these assays.
SMN2 splice up = enhancers of SMN2 splice variant expression | HEK293 SMN2-luciferase splicing reporter, luminescence, 30-36 h | Potency, µM (doses to about 46.1 µM), for the others: top-dose activity change, positive = activation, hits mostly activators | actives 2.8% (n = 210,000) | AID 1458; note: % of control where 0% means no effect; nearly all actives have a fitted effect of over 55% in size
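qHTS luciferase splicing reporter: luminescence rises when SMN2 exon 7 is included in transfected HEK293 cells. Compound exposure lasted 30-36 h at 37C, with 4.5 mM final sodium butyrate as control, followed by a ONE-Glo read.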
FLuc modulator = counter-screen for miR-21 project: firefly luciferase inhibitors or activators. Potency, µM (titrated, usually from 57.5 µM), without a hit: top-dose activity change, negative = inhibition, hits mostly inhibitors. AID 588342. actives 6.9% (n = 360,000). P08659. purified FLuc, Km substrates, luminescence inhibition;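 note: plate controls were vehicle for no effect and reference inhibitor for full effect; nearly all actives have a fitted effect of over 55% in size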
Target sequence (P08659 whole entry, looked up): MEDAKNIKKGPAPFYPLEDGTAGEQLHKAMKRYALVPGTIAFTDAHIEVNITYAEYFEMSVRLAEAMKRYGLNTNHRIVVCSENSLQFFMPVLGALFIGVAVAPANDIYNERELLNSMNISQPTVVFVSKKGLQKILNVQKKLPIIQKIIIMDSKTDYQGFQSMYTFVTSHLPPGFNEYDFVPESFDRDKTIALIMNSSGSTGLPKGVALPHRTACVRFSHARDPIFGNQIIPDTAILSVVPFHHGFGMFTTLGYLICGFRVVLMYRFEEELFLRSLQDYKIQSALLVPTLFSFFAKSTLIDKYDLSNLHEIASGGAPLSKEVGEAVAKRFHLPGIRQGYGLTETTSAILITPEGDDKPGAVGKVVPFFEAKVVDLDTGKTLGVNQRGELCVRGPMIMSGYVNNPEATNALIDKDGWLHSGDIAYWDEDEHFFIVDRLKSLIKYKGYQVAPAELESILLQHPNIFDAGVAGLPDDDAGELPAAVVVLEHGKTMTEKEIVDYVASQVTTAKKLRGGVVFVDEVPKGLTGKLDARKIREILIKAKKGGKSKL
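Purified P. pyralis luciferase, 10 nM final, with Km-level 10 uM D-luciferin and 10 uM ATP in 50 mM Tris acetate pH 7.5, 10 mM Mg acetate, 0.01% Tween-20, 0.05% BSA; 6-point qHTS titration about 60 µM downward; luminescence read.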
Rab9 prom act = activators of Rab9 promoter. actives 2.8% (n = 320,000). AID 485297. Potency, µM (series often up to 9.22 µM), without a hit: at the top dose activation, negative = inhibition, usual class: activators. Huh7 Rab9 promoter-luciferase reporter, luminescence, 24 h; note: % of control where 0% means no effect; nearly all actives have a fitted effect of over 60% in size
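Huh7 reporter line, Rab9 promoter upstream of luciferase. Compound exposure 24 h at 37 °C in reduced-serum medium with 10% FBS. Read-out: luminescence.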
KinaseGlo FLuc = blocks Kinase-Glo luciferase, a counter-screen artifact; Kinase-Glo luciferase, ATP luminescence, 8 min; Potency, µM (series often up to 38.3 µM), inactives show at the top dose activity change, negative = inhibition, actives largely listed as inhibitors; actives 0.28% (n = 200,000); note: % is set by controls: 0 for no effect and ±100 for the full control effect; nearly all actives have a fitted effect of over 60% in size
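Inhibition of Kinase-Glo luciferase light generation was assessed at 10 uM ATP in pH 7.2 imidazole buffer, with luminescence measured after eight minutes at ambient temperature.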
NPC1 prom act = activates the NPC1 promoter; Huh7 NPC1 promoter luciferase reporter, 24 h; Potency, µM (doses to about 9.22 µM), without a hit: top-dose activation, hits mostly activators; actives 2.4% (n = 320,000); note: % of control where 0% means no effect; nearly all actives have a fitted effect of over 60% in size
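Readout is luciferase luminescence, reflecting NPC1 promoter activation in stably transfected Huh7 cells after 24 h compound exposure at 37 °C in reduced-serum medium with 10% FBS.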
ELG1 genotoxic = genotoxicity induction in ELG1-luciferase HEK293T cells; Potency, µM (titrated, usually from 46 µM), inactives show at the highest dose activity change, positive = activation, actives largely listed as activators; actives 1.3% (n = 330,000); HEK293T ELG1-luciferase reporter, luminescence, 16 h; note: % of control where 0% means no effect; nearly all actives have a fitted effect of over 60% in size
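Step 1: seed 2,000 HEK293T ELG1-luciferase cells per well. Step 2: add compound or DMSO, incubate 16 hr at 37 °C. Step 3: ONE-Glo, 30 min at room temperature, read luminescence.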
The depositor's hits bear a star; u = inconclusive; x = no result shown; [ ] = dose if it differs, or a comment. Calls come from the whole dose curve; as a rule, active = well fitted curve in the direction sought with a large enough effect; inconclusive = small, poorly fitted or top-dose-only effect, or another doubt; inactive = no such curve, though single readings can be large; an effect the other way counts as inactive or inconclusive. Potency is the fitted concentration of half-maximal effect.

SMILES	SMN2 splice up	FLuc modulator	Rab9 prom act	KinaseGlo FLuc	NPC1 prom act	ELG1 genotoxic
Cc1ccc(-n2nc3cc(C)c(NC(=S)NC(=O)/C=C/c4ccco4)cc3n2)cc1	u	10.7µM*	-8.9%	-2.8%	-2.7%	8.2µM*
CCCCS/C(N)=N/N=C/c1ccccc1O	2.8%	13.5µM*	3.16µM*	-3.8%	u	u
COc1ccccc1C(=O)COC(=O)c1ccc(N(C)C)cc1	22.4µM*	5.36µM*	3.55µM*	-3.7%	3.16µM*	u
Cc1ccccc1CN1C(=O)c2ccccc2S(=O)c2ccc(C(=O)NC3CCC(C)CC3)cc21 (configuration not stated)	x	0.3%	x	x	x	x
O=S(=O)(NC1CCCCC1)c1ccc(Cl)nc1	1.6%	-2.8%	-1.8%	0.5%	0.7%	-1.9%
O=C(CCCOc1ccccc1)Nc1nc2ccccc2[nH]1	x	10.7µM*	u	-1.3%	u	u
COc1ccc2oc(C(=O)NN3C(C)CCCC3C)c(C)c2c1 (configuration not stated)	13.1%	-1.9%	-3.5%	2.3%	-7.1%	0.7%
O=C(CN1Cc2ccccc2C1=O)Nc1cc(F)ccc1F	x	-5.2%	x	x	x	x
O=C(COCC(=O)N/N=C/c1ccc(F)cc1)N/N=C/c1ccc(F)cc1	9.7%	8.49µM*	1.9%	-2.5%	-0.1%	4.4%
c1ccc(OCCSc2nnnn2-c2ccccc2)cc1	15.8µM*	2.69µM*	0.891µM*	-3.6%	2.51µM*	3.66µM*
Cc1ccc(NC(=S)Nc2cccc(-c3n[nH]c(=S)o3)c2)cc1	x	16.9µM*	u	x	-1.2%	14.8%
COc1cc(OC)c(NC(=O)c2nn(-c3ccc(C)cc3)c(=O)c3c2c2ccccc2n3C)cc1Cl	-7.4%	7.2%	x	x	x	x
Cc1cccc(/C(N)=N/OC(=O)N2c3ccccc3Sc3ccccc32)c1	-5.8%	-16.4%	4.7%	5.0%	-2.1%	1.5%
COc1ccc(NC(=O)Nc2ccc3oc(C)nc3c2)cc1	x	12µM*	u	-1.9%	29.6%	u
COc1cccc(-c2cc(C(=O)N3CCCCCC3)no2)c1	3.16µM*	2.13µM*	0.316µM*	-8.3%	0.562µM*	1.46µM*
CCOC(=O)c1cnc(SCc2ccccc2)nc1N	5.62µM*	2.13µM*	0.891µM*	-0.8%	1.58µM*	7.31µM*
COC(=O)c1cc2occc2n1CC(=O)Nc1ccc(N(C)C)cc1	-2.6%	3.7%	x	x	x	x
CCN(CC(=O)Nc1ccc2c(c1)OCCO2)C(=O)/C=C/c1cccc(Br)c1	x	15.1µM*	17.0%	x	14.1%	u
CC(=O)Nc1ccc(NC(=O)C(C)OC(=O)c2ccc(S(=O)(=O)N3CCCCCC3)cc2)cc1 (configuration not stated)	x	x	x	x	x	17.5%
COc1ccc(-c2noc(N3CCC(C(=O)Nc4ccc(C)c(F)c4)CC3)n2)cc1OC	-6.3%	7.3%	x	x	x	x
Cc1nc2cc(NC(=O)NCCC3=CCCCC3)ccc2o1	x	12µM*	3.55µM*	-0.2%	3.98µM*	14.6µM*
c1ccc2c(c1)oc1c(NCCN3CCOCC3)ncnc12	-4.4%	-12.1%	3.7%	0.5%	14.1%	6.8%
C/C=C\C=C/C(=O)Nc1cccc(C2=NOC3(C2)C[C@@H](C(N)=O)N(C(=O)C2(C)CC2)C3)c1 (some centres not stated)	x	15.1µM*	3.6%	x	5.4%	7.0%
Cc1nc2ccccc2n1CCc1nc2c3ccccc3nc(SCc3ccc(C#N)cc3)n2n1	x	0.6%	x	x	x	x
O=C(O)c1ccc2c(c1)C(=O)N([C@H](Cc1ccc(-c3ccccc3)cc1)C(=O)O)C2=O	x	-5.8%	-0.3%	x	-1.8%	x
SMILES	SMN2 splice up	FLuc modulator	Rab9 prom act	KinaseGlo FLuc	NPC1 prom act	ELG1 genotoxic
O=C(/C=C/c1ccccc1)NC(=S)NNC(=O)Cc1cccs1	12.6µM*	-3.2%	16.5%	-1.2%	6.6%	1.4%
C/C(=N\Nc1ccc(Cl)c(C(=O)O)c1)c1cccc([N+](=O)[O-])c1	x	19µM*	u	x	u	16.8%
COc1ccc(OCc2cc(C(=O)N(C)C3CCOCC3)no2)c2ccccc12	x	15.1µM*	u	x	u	11.7%
Cc1cccc(C)c1NC(=O)C(=O)NCC(c1cccnc1)N1CCc2ccccc21 (configuration not stated)	x	-7.3%	x	x	x	x
N/C(=N\N=C\c1ccc([N+](=O)[O-])cc1)c1nonc1N	x	u	1.41µM*	x	1.58µM*	5.17µM*
Cc1cc(C(=O)N(C)C)sc1-c1ccccc1	10µM*	21.3µM*	28.0%	2.5%	u	u
CN(C)C(=O)c1ccc(-c2nc(N(C)C)c3ccccc3n2)cc1	24.7%	x	x	11.2µM*	x	x
CC(C)(C)c1onc(OCP(=O)(O)O)c1CC(N)C(=O)O (configuration not stated)	5.3%	x	0.7%[46.1 µM]	-2.5%	-4.5%[46.1 µM]	x
O=C(N/N=C/c1ccccn1)c1cc(C2CC2)[nH]n1	u	19µM*	1.58µM*	-6.0%	u	18.3µM*
NC(=O)Cn1ccc(O)c(Cc2ccc(Cl)cc2Cl)c1=O	x	-2.3%	-6.9%[1.84 µM]	x	-13.1%	0.0%
C(=N\Nc1ccccn1)/c1c[nH]c2ccccc12	x	15.1µM*	28.0%	x	-3.4%	u
Cn1ccc2cc(S(=O)(=O)N3CCN(C(=O)Nc4cccc(F)c4)CC3)ccc21	x	-0.8%	x	x	x	x
Cc1cnc(C(=O)OCC(=O)c2cc(C)n(C)c2C)cn1	4.6%	-15.3%	4.0%	0.1%	-1.6%	2.2%
S=C(c1ccc(-c2cccc(Cl)c2)o1)N1CCOCC1	25.1µM*	5.36µM*	3.55µM*	-0.5%	3.16µM*	3.55µM*
O=C(O)c1cc(O)ccc1N=Nc1ccccc1	x	1.4%	-2.5%	x	-5.8%	-3.3%
CCOc1ccc(C2=Nc3ccc(Br)cc3C(c3ccc(N4CCOCC4)cc3)=NN2)cc1	u	23.9µM*	u	2.9%	u	u
CCOC(=O)C1(Cc2ccc(OC)cc2)CCN(C(=O)c2cc3ccccc3[nH]2)CC1	18.7%	15.1µM*	2.1%	-2.3%	2.4%	1.5%
O=S(=O)(NCC1CCCO1)c1ccc(-c2ccc(Cl)cc2)cc1 (configuration not stated)	-61.6%	-9.2%	-13.6%	-3.1%	-9.4%	3.6%
CCCC[C@@H]1C[C@H]1[C@@H](NP(=O)(c1ccccc1)c1ccccc1)c1ccccc1OC	-5.3%	x	x	-1.2%	x	x
Oc1ccccc1N1CCN(c2ccc3ccccc3n2)CC1	x	5.36µM*	0.398µM*	x	1.26µM*	u
CCOC(=O)c1c(C)oc2nc(C)nc(N3CCN(c4cccc(C(F)(F)F)c4)CC3)c12	x	5.1%	x	x	x	x
Cc1cc(=O)n(Cc2cccc(F)c2)c2c1c(C)nn2-c1cccc(F)c1	x	-6.2%	x	x	x	x
CN(C(=O)CN1C(=O)/C(=C/c2ccc(F)cc2)SC1=S)C1CCS(=O)(=O)C1 (configuration not stated)	x	u	-3.9%	x	-1.8%	-0.1%[9.26 µM]
COc1cccc(C(=O)Nc2cccc(-c3ccc(N4CCOCC4)nn3)c2)c1	x	2.13µM*	u	x	u	3.4%
